Screens: PubChem, National Center for Advancing Translational Sciences (NCATS)
Rows were chosen to be rich in hits. Some 8.8% of all compounds tested hit in one or more screens of this group.
HT1080 IDH1KD tx – qHTS for induction of synthetic lethality in tumor cells producing 2HG: qHTS for the HT-1080-IDH1KD cell line; 2% of 360,000 active; Potency, µM (top dose mostly 46.1 µM), for inactives: at the highest dose activity, negative = toxicity, actives largely listed as cytotoxic; AID 686971, 2013; HT-1080 IDH1 knockdown viability, ATP luminescence, 48 h;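 also: potency is read from the fitted curve at half-maximal effect; 0% = DMSO wells and -100% = cell-free medium wells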
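Luminescent ATP read-out (CellTiter-Glo, 10 min at room temperature) after 48 h compound exposure at 37 °C gave viability of IDH1-knockdown HT-1080 cells. Activity was normalised to DMSO and cell-free wells, then fitted as concentration-response curves.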
HT1080-NT tox – qHTS for induction of synthetic lethality in tumor cells producing 2HG: qHTS for the HT-1080-NT fibrosarcoma cell line | Potency, µM (titrated, usually from 46.1 µM), for the others: top-dose activity, negative = less viability, usual class: cytotoxic | 1.6% of 360,000 active | HT-1080-NT fibrosarcoma viability, CellTiter-Glo ATP luminescence, 48 h;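 also: NT is the 2HG producing partner of a matched IDH1 knockdown line; potency is read from the fitted curve at half-maximal effect; 0% = DMSO-treated cells and -100% = media-only wells without cells; nearly all actives have a fitted effect of over 55% in size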
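Read-out is CellTiter-Glo luminescence after 10 minutes at room temperature, following 48 hours' compound treatment of HT-1080-NT cells (750 cells/well, RPMI, 5% FBS, 37 degrees C).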
KB-3-1 cytotox – qHTS assay for MDR1-selective chemotherapeutics: Primary screen using the parental adenocarcinoma cell KB-3-1. KB-3-1 viability, CellTiter-Glo ATP luminescence, 72 h. Potency, µM (top dose mostly 46.1 µM), most hits filed as cytotoxic. 1.4% of 400,000 active; also: potency is read from the fitted curve at half-maximal effect; nearly all actives have a fitted effect of over 60% in size
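Viability of parental KB-3-1 cells, measured by CellTiter-Glo luminescence, followed a 72 h incubation at 37 °C with pinned compounds in phenol-red-free DMEM containing 10% FBS.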
KB-V1 cytotox – qHTS assay for MDR1-selective chemotherapeutics: Primary screen using the drug-selected MDR subline cells KB-V1; 3.4% of 400,000 active; Potency, µM (highest dose often 46.1 µM), hits mostly cytotoxic; KB-V1 MDR cells viability, CellTiter-Glo, 72 h; also: potency is read from the fitted curve at half-maximal effect; nearly all actives have a fitted effect of over 60% in size
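Cytotoxicity toward P-gp-expressing KB-V1 cells was determined as loss of CellTiter-Glo luminescence after 72 h at 37 degrees C. Compounds were tested in quantitative HTS format across a concentration range, with curves fitted to normalized data.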
IL1B secr inh – qHTS for Inhibitors of Inflammasome Signaling: IL-1-beta AlphaLISA Primary Screen | THP-1 LPS/ATP IL-1B secretion, AlphaLISA, 16 h; active compounds read low | activity change, % at 57.5 µM | 4.7% of 360,000 active | AID 743279, 2014; in the data active = activity change below about -50%; inconclusive = mostly about -30% to -49%
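THP-1 cells pretreated 1 hr with compounds (up to 57.5 uM final), then stimulated with LPS (250 ng/mL final) plus ATP (1.25 mM final); secreted IL-1B measured by AlphaLISA after 16 hr, decreased signal indicating inhibition.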
* = called active by the depositor; i = inactive; ? = inconclusive; nt = no result given; ! = not confirmed by another sample; [ ] = remark or other dose. Unless noted, calls follow the shape of the dose curve; as a rule, active = well fitted curve in the direction sought with a large enough effect; inconclusive = small, poorly fitted or top-dose-only effect, or another doubt; inactive = no such curve, though single readings can be large; an effect the other way counts as inactive or inconclusive. Unless noted, % is scaled to controls: 0 for no effect and ±100 for the full control effect.

SMILES | HT1080 IDH1KD tx | HT1080-NT tox | KB-3-1 cytotox | KB-V1 cytotox | IL1B secr inh
Cc1ccccc1C(=O)N1CCN(c2ccccn2)CC1 | 19% | 18% | i | i | -11
O=C(Cn1ncc2ccsc2c1=O)N1CCN(c2ccccc2F)CC1 | nt | nt | i | i | nt
CCc1ccc(NC(=O)CN2C(=O)CC(c3ccccc3)Sc3ccccc32)cc1 (stereo not drawn) | nt | nt | i | i | nt
Cc1ccc(CSCC(=O)N(C)CC(=O)Nc2ccccc2Cl)cc1 | 1% | 1% | i | i | 1
O=C(CCN1C(=O)c2cccc([N+](=O)[O-])c2C1=O)Nc1nccs1 | -10% | 2% | i | i | -5
Fc1ccc(NC(=S)N2CCCN(c3ccc(C(F)(F)F)cn3)CC2)c(F)c1 | ? | 23µM* | i | ? | -19
O=C(Nc1ccn(CCCN(CCCn2ccc(NC(=O)OCc3ccccc3)nc2=O)CCc2cc3ccccc3[nH]2)c(=O)n1)OCc1ccccc1 | 18µM* | ? | i | i | 82
COc1ccc(C(=O)C2CCCN(Cc3cccn3-c3cccnc3)C2)cc1OC (stereo not drawn) | 1% | 3% | i | i | 0
COc1ccc(C2CC(c3cccs3)n3nc(N)nc3N2)cc1 (stereo not drawn) | -3% | 4% | i | i | -59*
COc1ccc(OC)c(C(=O)/C=C/c2ccccc2C(F)(F)F)c1 | ? | ? | ? | ? | -110*
C[C@@H]1CN([C@H](C)CO)C(=O)c2cc(NS(=O)(=O)c3ccc(F)cc3)ccc2O[C@@H]1CN(C)Cc1ccc(Cl)c(Cl)c1 | ? | 23µM* | i | i | -72*
c1csc(-c2nc(NCC3CCCO3)c3ccccc3n2)c1 (stereo not drawn) | -11% | -13% | i | i | -90*
CC(C)(C)c1ccc(-n2nc(C#N)c(Cl)cc2=O)cc1 | 3.3µM* | 7.3µM* | ? | ? | -97*
O=C(Nc1ccc2c3c(cccc13)CC2)c1ccccc1 | -7% | -4% | i | i | 34
Cc1cc(C)cc(OCC(=O)Nc2ccc(N3CCCC3)cc2)c1 | -28% | -34% | i | i | -9
Cc1cc(=O)[nH]c(N/N=C/c2c(F)c(F)c(F)c(F)c2F)n1 | 10% | 2% | i | ? | -92*
CCOc1ccccc1C(=O)Nc1nc2c(s1)CC(C)CC2 (stereo not drawn) | nt | nt | i | i | nt
Cc1ccc2oc(/N=C(\N)NC(=O)C(C)(C)C)nc2c1 | -7% | -12% | i | i | nt
COc1ccc(CN(Cc2ccco2)c2cnc(S(C)(=O)=O)nc2C(=O)Nc2ccc(C)c(Cl)c2)cc1 | nt | nt | i | i | nt
Nc1nc2c(nnn2C2CC(O)C(CO)O2)c(=O)[nH]1 (stereo not drawn) | 5.2µM* | ? | 2.3µM* | 1.3µM* | 26
O=C(c1sc2ccccc2c1Cl)N(Cc1ccco1)C1CCS(=O)(=O)C1 (stereo not drawn) | -13% | 3% | i | ? | 7
COc1ccc(N2CCN(C(CNC(=O)C(=O)NCCCn3ccnc3)c3ccco3)CC2)cc1 (stereo not drawn) | 0% | 0% | i | i | -1
O=CN/N=C/c1c(O)ccc2ccccc12 | ? | -24% | 7.3µM* | ? | 245
Cc1cccc(-c2nc(NCCCN(C)C)c3ccccc3n2)c1 | ? | ? | i | i | -86*
COc1ccc(C2c3ccc(O)cc3Oc3ncn(CCCO)c(=N)c32)cc1 (stereo not drawn) | -14% | -5% | i | i | -14
SMILES | HT1080 IDH1KD tx | HT1080-NT tox | KB-3-1 cytotox | KB-V1 cytotox | IL1B secr inh
N#C/C(=C/c1ccccc1)C(=O)NCc1ccccc1 | -12% | -6% | i | i | -77*
CC1=CC(C)(C)NC(=S)N1c1cccc2cc(S(=O)(=O)O)ccc12 | 3% | 4% | i | i | -13
C=CCN(C(=O)C1CC(=O)N(C2CCCC2)C1)c1nc(-c2ccc(S(C)(=O)=O)cc2)cs1 (stereo not drawn) | -15% | -19% | 18µM* | 2.9µM* | 0
CC(C)(C)c1ccc(OCc2nc3ccccc3n2CCOc2ccccc2)cc1 | nt | nt | i | i | nt
O=C(Nc1nnc(SCc2cccnc2)s1)C1CC(=O)N(c2ccccc2)C1 (stereo not drawn) | 16% | 15% | ? | i | 0
Cc1ccc(NC(=S)NC2CCN(Cc3ccccc3)CC2)c(C)c1 | 12% | -1% | i | i | -57*
CC1CCCCN1S(=O)(=O)c1ccc(N(C(=O)c2cnccn2)C(C(=O)NC2CCCCC2)c2cccs2)cc1 (stereo not drawn) | -16% | -19% | i | i | -63*
O=C(NCCc1ccccc1)C(=O)c1c(-c2ccccc2)cc2ccccn12 | 6% | 5% | i | 21µM* | -19
CCCCCOC(=O)C1=C(C)NC(=O)NC1c1ccc2c(c1)OCO2 (stereo not drawn) | -7% | -15% | i | i | -54*
COc1cc2ncnc(N(C)Cc3cccs3)c2cc1-c1ccc2c(c1)OCO2 | nt | nt | i | i | nt
CCc1nc2ccccc2c(C(=O)OCC(=O)Nc2cccc(S(=O)(=O)NC3=NCCCCC3)c2)c1C | ? | ? | ? | i | -84*
CCCOc1ccc(-c2nc(C#N)c(N3CCc4ccccc4C3)o2)cc1 | -16% | 7% | i | 16µM* | -7
Cc1nonc1OCCNC(=O)C12CC3CC(CC(C3)C1)C2 | -8% | -4% | i | 23µM* | -6
CNC(=O)/C(C#N)=C/c1c(N(Cc2ccccc2)Cc2ccccc2)nc2ccccn2c1=O | 0% | 4% | i | 2.6µM* | ?
CCOC(=O)c1c(C)[nH]c(C)c1S(=O)(=O)NCCN1CCN(c2cc(Cl)ccc2C)CC1 | ? | ? | 16µM* | ? | -51*
Cc1ccc2nc(NCC(=O)O)nc(-c3ccccc3)c2c1 | -19% | -9% | i | i | -3
COc1ccc(OC)c(NP2(=O)OCC(C)([N+](=O)[O-])CO2)c1 (stereo not drawn) | ? | 18% | i | i | 14
O=C(CSc1ncnc2sc3c(c12)CCCCC3)NCc1ccco1 | 16µM* | ? | 7.3µM*! | ? | 0
COc1ccc(N2CCc3c(C)nc4c(OC)cc(OC)cc4c32)cc1 | 23µM* | ? | i | ? | nt
Cc1ccc2c(c1)c1c3n2CCN=C3CCC1 | -4% | -1% | ? | 15µM* | -96*
COc1ccccc1OCc1nc(C#N)c(N2CCCC2)o1 | 9% | 9% | i | i | 0
CCOC(=O)c1ccc(NC(=S)N(CCCN2CCCCC2)Cc2ccco2)cc1 | ? | ? | i | i | -53*
